Compound activity deposited in PubChem BioAssay by National Center for Advancing Translational Sciences (NCATS).
Sampled rows, rich in hits. Any-hit rate of the full collection: about 7.3%.
HCV inh – blocks hepatitis C virus | Huh7.5.1 HCVcc-Cre infection, luciferase reporter, 44 h | Potency, µM (top dose mostly 41.8 µM), without a hit: at the top dose activity change, negative = inhibition, usual class: inhibitors | 340,000 compounds, 3.4% hits; active = well fitted inhibition curve with a large enough effect; inconclusive = small, poorly fitted or top-dose-only effect, or another doubt; inactive = no such curve, though single readings can be large or run the other way; also: potency is read from the fitted curve at half-maximal effect
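Infectious HCV cell culture screen: compound-treated cells (1,000/well, pre-plated 4 h) are infected with HCVcc-Cre at roughly 0.5 moi and grown 44 h. Infection is quantified by luciferase signal after 15 min substrate incubation at room temperature.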
HCMV inh – inhibitors of human cytomegalovirus. HFF cells, HCMV-luciferase reporter, 72 h; stronger effect = lower value. activity change, negative = inhibition, % at 57.5 µM. 410,000 compounds, 4.5% hits. AID 1259415; in the data active = activity change below about -60%; inconclusive = no clear call, values can overlap the other calls; inactive = above about -39%
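Human foreskin fibroblasts infected with luciferase-reporter HCMV at MOI 1 PFU/cell, compounds at two doses. Luciferase measured 72 h post infection; normalized to buffer-only basal and Salinomycin (10uM) controls.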
FMDV antiviral – antivirals against foot and mouth disease virus | Potency, µM (series often up to 57.9 µM), without a hit: at the highest dose activity change, negative = inhibition, hits mostly inhibitors | FMDV antiviral cell-based qHTS | 410,000 compounds, 1.2% hits; calls by dose curve; tested in HEK293T cells; also: read-out not given here; potency is read from the fitted curve at half-maximal effect; nearly all actives have a fitted effect of over 45% in size
VACV Venus inh – vaccinia inhibition (Venus reporter) | Vaccinia virus Venus reporter expression, fluorescence | Potency, µM (highest dose often 36.5 µM), inactives show at the top dose activity change, negative = inhibition, actives largely listed as inhibitors | 330,000 compounds, 0.46% hits | AID 720580; calls by dose curve; tested in A549 cells; also: potency is read from the fitted curve at half-maximal effect; nearly all actives have a fitted effect of over 30% in size
Vaccinia mCherry – vaccinia inhibition (mCherry reporter); Vaccinia virus mCherry reporter infection, fluorescence; Potency, µM (titrated, usually from 36.5 µM), for the others: at the top dose activity change, negative = inhibition, actives largely listed as inhibitors; 310,000 compounds, 0.63% hits; AID 720579; calls by dose curve; tested in A549 cells; also: potency is read from the fitted curve at half-maximal effect; nearly all actives have a fitted effect of over 35% in size
The depositor's hits bear a star; i = inactive; u = inconclusive; x = no result shown; [ ] = dose if it differs, or a comment. % is scaled to controls: 0 for no effect and ±100 for the full control effect.

SMILES	HCV inh	HCMV inh	FMDV antiviral	VACV Venus inh	Vaccinia mCherry
Cc1ccc(CCNC(=O)c2cc3c(s2)-c2ccccc2OC3)cc1	x	-89*	-15%	-13%[7.34 µM]	-3%[7.34 µM]
Cc1ccccc1NC(=O)CSc1n[nH]c(-c2ccccn2)n1	u	41	-8%	-22%	6.3µM*
CS(=O)(=O)N1CCc2cc(-c3csc(NCC4CCCO4)n3)ccc21 (configuration not stated)	-29%	53	x	1%	i
COc1cc2c(NC3CCN(C)CC3)nc(N3CCCCC3)nc2cc1OCCOCCN(C)C	x	x	x	13µM*	10µM*
COc1ccccc1C(=O)Nc1ccc(S(=O)(=O)Nc2nc(C)cc(C)n2)cc1	x	0	0%	3%	-4%
CCn1nc(C(=O)OCC(=O)c2cc(C)n(Cc3cccs3)c2C)c2ccccc2c1=O	-13%	12	13%	x	x
COc1ccccc1C(=O)NCC(=O)N/N=C/c1cc(Br)ccc1OC(=O)/C=C\c1ccco1	u	-37	-17%	x	x
Nc1ccc2ccc(N)cc2c1	x	-65*	x	x	x
COCCNC(=O)C1CCCN(Cc2cccc(C#N)c2)CC1 (configuration not stated)	x	-61*	-17%	15%	41%
COc1ccc(OC)c(-c2cc(C(=O)Nc3c(C)nn(Cc4ccccc4)c3C)no2)c1	u	-28	u	u	u
CC/C(=C\c1oc2cc3ccccc3cc2[n+]1CC)Nc1ccccc1	3%	u	22µM*	u	u
O=C(CC1C(=O)N(Cc2ccccc2)C(=S)N1CCN1CCOCC1)Nc1ccc(F)cc1 (configuration not stated)	3%	-69*	15%	-6%	-18%
COc1ccc(OC)c(NC(=O)CSc2c3c(nc4ccccc24)CCCC3)c1	x	-27	u	-20%	u
O=S(=O)(c1ccc(Cl)cc1)c1nnn2c1nc(N1CCCCC1)c1sccc12	x	-1	-5%	u	u
CCc1cccc(CC)c1NC(=S)NCCc1c(C)[nH]c2ccc(C)cc12	22µM*	-93*	4%	16µM*	10µM*
COc1ccc(-c2cc(C(=O)Nc3cc(C)n(Cc4ccc(Cl)cc4)n3)no2)cc1OC	u	u	3.5µM*	u	u
COC(=O)C1=C(CN2CCCc3ccccc32)NC(=O)NC1c1ccc(F)cc1 (configuration not stated)	u	-81*	x	-15%	u
Cc1nc2cc(OC3(C)CCN(Cc4ccc(OC(F)(F)F)cc4)C3)ccc2s1 (configuration not stated)	x	3	0%	-5%	u
O=C1CCCc2[nH]c(=O)c(-c3nc(-c4cccc([N+](=O)[O-])c4)cs3)cc21	x	-16	-13%	-21%	-20%
COc1ccc(Cl)cc1NC(=O)C(C)OC(=O)Cn1cc(C(F)(F)F)ccc1=O (configuration not stated)	u	-19	-17%	x	x
O=C(NCc1ccc(Cl)cc1)C1CCN(C(=O)c2ccc(Cl)cc2)CC1	0%	-30	-23%	-25%	-1%
O=C(Nc1cc(C(F)(F)F)ccc1F)C1CCCCC1	23%	-106*	-9%	x	x
O=C(Nc1nc2ccccc2[nH]1)c1ccc(OC(F)F)cc1	u	33	13µM*	-23%	-17%
CCc1ccc(-c2nc(CN3CCC(C(=O)N4CCN(c5ccccc5)CC4)CC3)c(C)o2)cc1	u	u	u	-18%	-28%
Cc1onc(-c2c(Cl)cccc2Cl)c1C(=O)NC1C(=O)N2C1SC(C)(C)C2C(=O)O (configuration not stated)	-3%	-24	-6%	-6%	-6%
SMILES	HCV inh	HCMV inh	FMDV antiviral	VACV Venus inh	Vaccinia mCherry
CC(=O)Nc1ccc(Nc2nc(C)c([N+](=O)[O-])c(Nc3ccccc3)n2)cc1	u	-22	u	u	-21%
FC(F)(F)c1cccc(NC(=S)NC(c2ccccc2)c2ccccc2)c1	u	-40	25µM*	u	u
COc1ccc(-c2ccccc2-c2noc3ccccc23)cc1	x	-1	x	x	x
Cc1c2ccncc2c(C)c2c1[nH]c1ccccc12	u	x	-21%	10µM*	11µM*
CCOC(=O)c1c(NC(=O)COc2cccc3c2CCN(CC)C3=O)sc2c1CCC2	10%	-80*	-16%	2%	0%
CCC1CCc2c(sc3nc(SCC(=O)NCc4ccco4)n(-c4ccccc4)c(=O)c23)C1 (configuration not stated)	-1%	-75*	-6%	11%	x
CC(C)c1cc(-c2nc(-c3ccccc3)no2)n[nH]1	x	-39	-29%	-11%	-3%
COC(=O)c1cc(Nc2nc3ccccc3nc2NS(=O)(=O)c2ccc(C)cc2)ccc1Cl	x	-106*	-4%	u	u
